# Values without a mark were called inactive. Results filed as inconclusive are left out. Calls of active or inactive are those of the source. Unless noted, the call rests on the fitted dose curve; in most records, active means well fitted curve in the direction sought with a large enough effect; inconclusive means small, poorly fitted or top-dose-only effect, or another doubt; inactive means no such curve, though single readings can be large; an effect the other way counts as inactive or inconclusive.
# Legend:
# [1] = AP1 Signaling Pathway (AID 357; active means well fitted curve in either direction with a large enough effect, not every such curve was filed as active;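 further: ME-180 reporter cells stimulated with EGF at its EC50 level; on the % scale 0 is the no-effect control and ±100 the full control effect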); conditions: ME-180 (cervical carcinoma) AP-1-bla reporter, EGF-induced, beta-lactamase ratio, 5 h; at 38 µM (top of the series)
# Outline: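 Cells are seeded overnight, exposed to compound titrations and an EC50 level of EGF for 5 hours at 37 °C, then loaded with CCF4 dye for 2.5 hours. Beta-lactamase activity under the AP-1 element is read as a blue/green ratio.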
# [2] = Confirmation and Secondary Assay for Modulators of Hemoglobin Beta Chain Splicing at IVS2 654 locus (AID 910);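 further: per-well total GFP intensity by laser scanning cytometry after 2-day treatment; % of control where 0% means no effect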
# Outline: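 HeLa cells stably carrying EGFP interrupted by mutant beta-globin IVS2-654 intron (CMV-driven) were treated with compound for 2 days at 37C; corrected splicing was scored as total peak GFP intensity per well (488 nm excitation, 500-520 nm emission).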
# [3] = qHTS Assay for Identification of Small Molecule Agonists for Thrombopoietin (TPO) Signaling Pathway (AID 917); further: on the % scale 0 is the no-effect control and ±100 the full control effect
# Outline: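 We measured Glycoprotein IIb promoter–luciferase output in IL-3-starved Ba/F3 murine cells expressing the human TPO receptor after 24 hrs at 37 C with compounds and 26 pM TPO.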
# [4] = Confirmation and Secondary Assay for Modulators of Hemoglobin Beta Chain Splicing at IVS2 705 locus (AID 930);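 further: HeLa cells stably expressing the EGFP-705 splicing reporter; % of control where 0% means no effect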
# Outline: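 Restored EGFP fluorescence after 2-day compound exposure reports splicing correction in IVS2-705 EGFP reporter HeLa cells; positive control was 500 nM splice-blocking PNA oligo. Signal measured as well total peak GFP intensity (488 nm excitation).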
# [5] = biological target: Muscarinic acetylcholine receptor M1 (Rattus norvegicus) (UniProt P08482); experiment: qHTS Assay for Antagonists of Acetylcholine Muscarinic M1 Receptor: Kinetic Measurement of Intracellular Calcium Response (AID 943); further: potency means the concentration at half of the fitted maximal effect; nearly all actives have a fitted effect of over 75% in size
# Sequence of Muscarinic acetylcholine receptor M1 (Rattus norvegicus) (P08482 whole entry, looked up): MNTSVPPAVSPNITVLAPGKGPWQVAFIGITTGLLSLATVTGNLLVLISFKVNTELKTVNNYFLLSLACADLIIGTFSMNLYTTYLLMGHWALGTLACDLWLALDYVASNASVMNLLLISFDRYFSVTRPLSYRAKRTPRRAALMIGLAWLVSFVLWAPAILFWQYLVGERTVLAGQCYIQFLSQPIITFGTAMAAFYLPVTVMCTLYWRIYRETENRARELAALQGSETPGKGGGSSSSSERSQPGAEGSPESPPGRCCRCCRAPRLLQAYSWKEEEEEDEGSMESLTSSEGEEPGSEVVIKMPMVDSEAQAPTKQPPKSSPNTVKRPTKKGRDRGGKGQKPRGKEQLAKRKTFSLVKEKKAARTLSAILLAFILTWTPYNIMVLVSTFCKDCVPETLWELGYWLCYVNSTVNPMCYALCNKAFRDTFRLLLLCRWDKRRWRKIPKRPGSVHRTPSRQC
# Outline: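 Rat M1-CHO cells, 2000/well, overnight → Fluo-4 no-wash dye with probenecid, 1 h 37C → compound 10 min, room temp → basal read 6 s → carbachol EC80 (100 nM) → 4 min kinetic read; peak/basal.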
# [6] = biological target: Muscarinic acetylcholine receptor M1 (Rattus norvegicus) (UniProt P08482); experiment: qHTS Assay for Antagonists of Acetylcholine Muscarinic M1 Receptor: Measurement of IP-One Response (AID 944); further: nearly all actives have a fitted effect of over 75% in size
# Outline: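 M1-CHO (rat), 2000 cells/well, overnight recovery; cpd 10 min; carbachol EC80 (200 nM), 30 min, HEPES buffer + 50 mM LiCl pH 7.4; IP-One HTRF, Ex 337, Em 620/665 nm.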
# [7] = biological target: Pyruvate kinase (Leishmania mexicana) (UniProt Q27686); experiment: qHTS Validation Assay for Inhibitors of Leishmania Mexicana Pyruvate Kinase (AID 945);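 further: 0% = DMSO only neutral control wells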
# Sequence of Pyruvate kinase (Leishmania mexicana) (Q27686 2-499 E452W): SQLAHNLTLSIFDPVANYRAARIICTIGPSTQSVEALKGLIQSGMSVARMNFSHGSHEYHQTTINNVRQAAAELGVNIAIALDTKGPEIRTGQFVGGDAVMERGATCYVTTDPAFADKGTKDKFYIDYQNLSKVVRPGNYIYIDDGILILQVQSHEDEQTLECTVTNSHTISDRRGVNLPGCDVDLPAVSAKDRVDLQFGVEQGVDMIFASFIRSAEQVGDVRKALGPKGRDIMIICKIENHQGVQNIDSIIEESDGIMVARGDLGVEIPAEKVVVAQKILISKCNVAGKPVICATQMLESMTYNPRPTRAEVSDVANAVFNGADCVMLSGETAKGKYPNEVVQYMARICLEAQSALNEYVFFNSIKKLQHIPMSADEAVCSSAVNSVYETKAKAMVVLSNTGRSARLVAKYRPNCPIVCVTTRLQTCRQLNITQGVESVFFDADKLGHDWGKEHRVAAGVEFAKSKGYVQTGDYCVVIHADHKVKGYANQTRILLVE
# Outline: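 Purified LmPYK (E451W mutant, 0.2 nM) was incubated 1 h at room temperature with 0.5 mM PEP and 0.1 mM ADP in 50 mM imidazole pH 7.2, 50 mM KCl, 7 mM MgCl2; ATP formed was read by PKLight luminescence, normalized to DMSO wells.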
# [8] = biological target: Alpha-galactosidase A (Homo sapiens) (UniProt P06280); experiment: Counterscreen for Glucocerebrosidase Inhibitors: qHTS Assay for Human alpha-Galactosidase at pH 4.5 (AID 992); further: 0% is about no effect
# Sequence of Alpha-galactosidase A (Homo sapiens) (P06280 whole entry, looked up): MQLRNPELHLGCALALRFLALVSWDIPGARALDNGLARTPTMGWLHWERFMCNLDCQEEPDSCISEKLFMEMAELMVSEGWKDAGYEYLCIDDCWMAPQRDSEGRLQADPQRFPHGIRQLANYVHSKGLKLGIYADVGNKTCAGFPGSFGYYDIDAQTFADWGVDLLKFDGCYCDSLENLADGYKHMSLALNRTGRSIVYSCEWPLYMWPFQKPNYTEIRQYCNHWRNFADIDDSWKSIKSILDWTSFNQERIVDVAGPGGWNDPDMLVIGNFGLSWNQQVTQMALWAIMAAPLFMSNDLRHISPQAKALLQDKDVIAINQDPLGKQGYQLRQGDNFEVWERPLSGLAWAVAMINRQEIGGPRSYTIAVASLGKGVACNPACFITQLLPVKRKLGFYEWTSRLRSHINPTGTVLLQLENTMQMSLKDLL
# Outline: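 Enzyme at 2 nM final was combined with compound (0.7 nM to 77 uM) and 80 uM 4-methylumbelliferyl alpha-D-galactopyranoside in 50 mM citric acid, 0.005% Tween-20, pH 4.5. After 20 min at room temperature, fluorescence was read (Ex 365/Em 440 nm); AC50 came from Hill fits.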
# [9] = biological target: Ubiquitin carboxyl-terminal hydrolase 1 (Homo sapiens) (UniProt O94782); experiment: Inhibitors of USP1/UAF1: Pilot qHTS (AID 504865);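 further: rhodamine fluorescence freed from ubiquitin-rhodamine substrate followed over time; top concentration of the series differs between compounds; on the % scale 0 is the no-effect control and ±100 the full control effect; nearly all actives have a fitted effect of over 35% in size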
# Sequence of Ubiquitin carboxyl-terminal hydrolase 1 (Homo sapiens) (O94782 whole entry, looked up): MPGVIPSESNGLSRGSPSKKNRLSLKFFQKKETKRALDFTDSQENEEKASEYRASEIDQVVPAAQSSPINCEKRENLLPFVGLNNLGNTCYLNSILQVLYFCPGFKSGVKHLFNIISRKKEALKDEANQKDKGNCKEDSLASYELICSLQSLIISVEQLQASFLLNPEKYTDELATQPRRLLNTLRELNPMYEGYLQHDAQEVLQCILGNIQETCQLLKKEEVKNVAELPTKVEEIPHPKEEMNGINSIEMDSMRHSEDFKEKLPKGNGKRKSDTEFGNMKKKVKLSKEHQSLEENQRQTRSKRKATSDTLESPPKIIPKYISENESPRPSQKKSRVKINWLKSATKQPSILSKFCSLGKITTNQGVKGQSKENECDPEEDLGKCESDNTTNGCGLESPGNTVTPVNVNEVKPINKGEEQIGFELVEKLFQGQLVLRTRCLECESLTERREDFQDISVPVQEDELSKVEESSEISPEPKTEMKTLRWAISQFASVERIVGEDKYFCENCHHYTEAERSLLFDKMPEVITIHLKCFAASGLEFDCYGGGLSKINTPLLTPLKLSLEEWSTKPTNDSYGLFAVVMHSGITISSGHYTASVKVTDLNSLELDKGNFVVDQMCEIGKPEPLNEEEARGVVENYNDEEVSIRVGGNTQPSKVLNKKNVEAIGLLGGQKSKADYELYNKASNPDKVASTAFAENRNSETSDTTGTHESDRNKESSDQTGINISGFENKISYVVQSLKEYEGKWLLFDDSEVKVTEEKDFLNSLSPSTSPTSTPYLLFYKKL
# Outline: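 Kinetic fluorescence assay: 1nM USP1/UAF1, 15 min compound preincubation, then 150nM Ub-Rho; 480/540 nm.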
# [10] = biological target: Voltage-gated inwardly rectifying potassium channel KCNH2 (Homo sapiens) (UniProt Q12809); experiment: qHTS Assay for Small Molecule Inhibitors of the Human hERG Channel Activity (AID 588834);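 further: potency means the concentration at half of the fitted maximal effect; lower thallium flux fluorescence means stronger hERG block; nearly all actives have a fitted effect of over 50% in size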
# Sequence of Voltage-gated inwardly rectifying potassium channel KCNH2 (Homo sapiens) (Q12809 whole entry, looked up): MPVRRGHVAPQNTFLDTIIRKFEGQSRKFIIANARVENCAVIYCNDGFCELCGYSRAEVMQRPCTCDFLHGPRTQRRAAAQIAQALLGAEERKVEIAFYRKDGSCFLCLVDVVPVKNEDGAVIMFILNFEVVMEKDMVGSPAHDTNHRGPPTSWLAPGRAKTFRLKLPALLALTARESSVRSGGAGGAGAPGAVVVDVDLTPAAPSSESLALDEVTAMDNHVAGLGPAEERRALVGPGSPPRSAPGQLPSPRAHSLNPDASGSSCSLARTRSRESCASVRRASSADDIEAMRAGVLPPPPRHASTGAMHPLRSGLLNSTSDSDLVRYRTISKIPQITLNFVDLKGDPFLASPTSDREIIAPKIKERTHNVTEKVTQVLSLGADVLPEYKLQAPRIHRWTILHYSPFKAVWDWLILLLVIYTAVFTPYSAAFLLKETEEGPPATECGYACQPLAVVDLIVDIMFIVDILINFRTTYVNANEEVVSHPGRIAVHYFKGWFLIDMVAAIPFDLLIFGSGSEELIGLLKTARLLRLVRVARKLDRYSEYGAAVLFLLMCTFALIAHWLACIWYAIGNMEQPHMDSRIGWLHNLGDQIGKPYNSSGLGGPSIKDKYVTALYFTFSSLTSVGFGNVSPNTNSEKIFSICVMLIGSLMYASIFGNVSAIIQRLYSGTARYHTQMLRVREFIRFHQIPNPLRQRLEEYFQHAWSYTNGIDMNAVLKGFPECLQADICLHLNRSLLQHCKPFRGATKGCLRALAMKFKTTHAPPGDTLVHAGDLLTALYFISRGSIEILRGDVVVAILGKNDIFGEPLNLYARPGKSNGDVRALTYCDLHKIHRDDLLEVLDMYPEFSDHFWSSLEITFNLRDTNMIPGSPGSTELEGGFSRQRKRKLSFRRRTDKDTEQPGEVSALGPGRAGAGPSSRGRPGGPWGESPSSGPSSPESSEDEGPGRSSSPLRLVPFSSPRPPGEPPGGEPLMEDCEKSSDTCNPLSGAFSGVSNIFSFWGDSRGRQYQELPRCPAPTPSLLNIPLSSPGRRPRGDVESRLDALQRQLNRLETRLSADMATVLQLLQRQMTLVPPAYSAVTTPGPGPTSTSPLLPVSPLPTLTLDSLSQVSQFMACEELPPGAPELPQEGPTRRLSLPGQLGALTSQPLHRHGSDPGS
# Outline: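 Measured: FluxOR fluorescence after thallium stimulation in U2OS cells transduced with hERG by baculovirus. Compounds pre-incubated around 10 min; medium Opti-MEM with 2% FCS. AC50 from Hill equation.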
# [11] = biological target: Luciferin 4-monooxygenase (Photinus pyralis) (UniProt P08659); experiment: Biochemical firefly luciferase enzyme assay for NPC (AID 624030);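 further: purified P. pyralis luciferase at 10 nM with luciferin and ATP substrate; 0% = DMSO and -100% = full luciferase inhibition by PTC124 control; nearly all actives have a fitted effect of over 70% in size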
# Sequence of Luciferin 4-monooxygenase (Photinus pyralis) (P08659 whole entry, looked up): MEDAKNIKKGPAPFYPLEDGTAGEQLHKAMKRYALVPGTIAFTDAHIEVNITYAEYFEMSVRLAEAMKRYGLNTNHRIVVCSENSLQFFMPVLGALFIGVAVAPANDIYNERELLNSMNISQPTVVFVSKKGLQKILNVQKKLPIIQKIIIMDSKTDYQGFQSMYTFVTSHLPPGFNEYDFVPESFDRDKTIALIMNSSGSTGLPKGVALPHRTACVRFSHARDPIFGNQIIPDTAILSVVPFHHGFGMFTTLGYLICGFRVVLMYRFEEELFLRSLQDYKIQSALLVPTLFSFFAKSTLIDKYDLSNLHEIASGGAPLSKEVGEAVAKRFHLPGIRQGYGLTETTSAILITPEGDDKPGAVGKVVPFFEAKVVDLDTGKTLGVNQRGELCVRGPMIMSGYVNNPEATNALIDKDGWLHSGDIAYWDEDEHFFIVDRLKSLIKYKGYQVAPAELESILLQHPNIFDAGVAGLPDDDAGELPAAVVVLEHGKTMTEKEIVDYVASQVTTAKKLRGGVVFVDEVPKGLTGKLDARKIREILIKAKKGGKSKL
# Outline: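 Counter-screen for direct inhibition of the luciferase enzyme by approved-drug library compounds, run at 10 nM enzyme in 50 mM Tris acetate (final). Luminescence was read within 5 min of enzyme-buffer addition and normalized to PTC124 versus DMSO (0%).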
# [12] = S16 Schwann cell PMP22 intronic element beta-lactamase assay (AID 624044; calls by dose curve;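 further: 0% = DMSO and -100% = potassium clavulanate positive control; nearly all actives have a fitted effect of over 15% in size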)
# Outline: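 Rat S16 Schwann cells with beta-Lac driven by a PMP22 intronic element, compound-treated 24 h at 37 °C. LiveBLAzer FRET B/G read: 460 nm normalized to potassium clavulanate vs DMSO; 535 nm FRET as viability; concentration-effect curves classified.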
# [13] = P-glycoprotein substrates identified in KB-8-5-11 adenocarcinoma cell line, qHTS therapeutic library screen (AID 1346987); further: potency means the concentration at half of the fitted maximal effect; nearly all actives have a fitted effect of over 65% in size
# Outline: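 Steps: plate 500 KB-8-5-11 cells/well in DMEM + 10% FCS (colchicine removed); pin compounds in dose-response; incubate 72 h, 37 degree C, 5% CO2; add CellTiter-Glo, 5 min; read luminescence.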
# 7G8 = experiment: qHTS profiling for inhibitors of Plasmodium falciparum proliferation (AID 504749); further: nearly all actives have a fitted effect of over 60% in size; further: potency means the concentration at half of the fitted maximal effect; conditions: P. falciparum in erythrocytes, SYBR Green DNA, 72 h; series mostly up to 28.7 µM
# Outline: (§1)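 Parasite proliferation within erythrocytes, 72 h exposure. Endpoint: SYBR Green I fluorescence after overnight lysis at room temperature. Controls: 0.29 uM artemisinin, DMSO.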
# ATS189 = experiment: as above; conditions: P. falciparum in erythrocytes, SYBR Green DNA, 72 h; series mostly up to 28.7 µM
# Outline: as §1
# ATS95 = experiment: as above; conditions: P. falciparum in erythrocytes, SYBR Green DNA, 72 h; series mostly up to 28.7 µM
# Outline: as §1
# CP191 = experiment: as above; conditions: P. falciparum in erythrocytes, SYBR Green DNA, 72 h; series mostly up to 28.7 µM
# Outline: as §1
# CP237 = experiment: as above; conditions: P. falciparum in erythrocytes, SYBR Green DNA, 72 h; series mostly up to 28.7 µM
# Outline: as §1
# CP291 = experiment: as above; conditions: P. falciparum in erythrocytes, SYBR Green DNA, 72 h; series mostly up to 28.7 µM
# Outline: as §1
# DIV14 = experiment: as above; conditions: P. falciparum in erythrocytes, SYBR Green DNA, 72 h; series mostly up to 28.7 µM
# Outline: as §1
# DIV17 = experiment: as above; conditions: P. falciparum in erythrocytes, SYBR Green DNA, 72 h; series mostly up to 28.7 µM
# Outline: as §1
# Dd2 = experiment: as above; conditions: P. falciparum in erythrocytes, SYBR Green DNA, 72 h; series mostly up to 28.7 µM
# Outline: as §1
# FAB9 = experiment: as above; conditions: P. falciparum in erythrocytes, SYBR Green DNA, 72 h; series mostly up to 28.7 µM
# Outline: as §1
# GB4 = experiment: as above; conditions: P. falciparum in erythrocytes, SYBR Green DNA, 72 h; series mostly up to 28.7 µM
# Outline: as §1
# ICS = experiment: as above; conditions: P. falciparum in erythrocytes, SYBR Green DNA, 72 h; series mostly up to 28.7 µM
# Outline: as §1
# P93_24 = experiment: as above; conditions: P. falciparum in erythrocytes, SYBR Green DNA, 72 h; series mostly up to 28.7 µM
# Outline: as §1
# SC27B = experiment: as above; conditions: P. falciparum in erythrocytes, SYBR Green DNA, 72 h; series mostly up to 28.7 µM
# Outline: as §1
# TAB165 = experiment: as above; conditions: P. falciparum in erythrocytes, SYBR Green DNA, 72 h; series mostly up to 28.7 µM
# Outline: as §1
# W2 = experiment: as above; conditions: P. falciparum in erythrocytes, SYBR Green DNA, 72 h; series mostly up to 28.7 µM
# Outline: as §1
# [14] = Drug repurposing screens with cells derived from glioblastoma tumor samples (AID 1345199); conditions: GBM patient neurospheres viability, ATP luminescence, 48 h; further: nearly all actives have a fitted effect of over 40% in size; further: potency means the concentration at half of the fitted maximal effect; on activity, negative = cell killing: on the % scale 0 is the no-effect control and ±100 the full control effect
# Outline: (§2)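 Four patient lines of CD133+ GBM neurospheres were screened at several concentrations; hits were retested in those lines plus three slower-growing GBM lines, using 48-hour treatment and ATP-based viability.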
# astro = experiment: as above; conditions: viability, ATP luminescence, 48 h; series mostly up to 45.9 µM
# Outline: as §2
compound,measurement,setting,value
CN1CCN(CCC=C2c3ccccc3Sc3ccc(S(=O)(=O)N(C)C)cc32)CC1,"activity change, negative = inhibition",[1],18.8%
same,outcome,[2],inactive
same,Potency,[3],inactive
same,outcome,[4],inactive
same,Potency,[5],14.1 µM (active)
same,Potency,[6],inactive
same,Potency,[7],inactive
same,outcome,[8],inactive
same,Potency,[9],inactive
same,Potency,[10],10 µM (active)
same,Potency,[11],inactive
same,Potency,[12],inactive
same,Potency,[13],23.1 µM (active)
same,Potency,7G8,5.01 µM (active)
same,Potency,ATS189,8.91 µM (active)
same,Potency,ATS95,11.2 µM (active)
same,Potency,CP191,12.6 µM (active)
same,Potency,CP237,11.2 µM (active)
same,Potency,CP291,15.1 µM (active)
same,Potency,DIV14,8.49 µM (active)
same,Potency,DIV17,9.53 µM (active)
same,Potency,Dd2,12.6 µM (active)
same,Potency,FAB9,inactive
same,Potency,GB4,13.5 µM (active)
same,Potency,ICS,7.94 µM (active)
same,Potency,P93_24,12.6 µM (active)
same,Potency,SC27B,11.2 µM (active)
same,Potency,TAB165,8.91 µM (active)
same,Potency,W2,6.01 µM (active)
same,"activity, negative = cell killing","[14]; at 46.1 µM (top of the series), tumour line C",4.82%
same,Potency,[14]; tumour line A,7.08 µM (active)
same,Potency,[14]; tumour line B,35.5 µM (active)
same,Potency,astro,31.6 µM (active)
